ChEMBL document CHEMBL3988442, “University of Dundee, Small-Polar-MMV Screening Library” (2021)
About 13,000 (27%) of roughly 48,000 compounds showed an effect of 50% or more. The list shows a part of the results.

System: Wolbachia pipientis
Assay: Anti-Wolbachia Cell-Based Screen
Format: functional
Parameters: scale not given: in the data most compounds retested in dose-response had high values
Conditions: 5 µM

| Structure (SMILES) | Percent Effect [%] |
| --- | --- |
| CC1CCCN(Cc2c(C3CC3)[nH]c3ncccc23)C1 (configuration not stated) | 97.08 |
| CN(C(=O)CN1CCCC1c1cnn(C)c1)C1(C#N)CCCCC1 (configuration not stated) | 17.82 |
| CC(=O)c1cccc(NC(=O)NCCOCC2CC2)c1 | 4.489 |
| N#Cc1ccc(OC2CCN(C(=O)c3cncc(Br)c3)CC2)nc1 | 3.966 |
| COCCN(C)C[C@@H]1CCC[C@@H]2CN(c3cc(OC)ncn3)C[C@@H]21.O=C(O)C(F)(F)F | -6.847 |
| c1cnc2[nH]c(C3CCCC3)c(CN3CCOCC3)c2c1 | 96.59 |
| CCc1nc(C2CCCN2C(=O)c2nc(C)n3ccccc23)no1 (configuration not stated) | -3.852 |
| COCC(O)CN(C)c1ccnc2cc(Br)ccc12 (configuration not stated) | 92.3 |
| CN1C(=O)CC(c2ccncc2)C12CCN(c1ncccn1)CC2.O=C(O)C(F)(F)F (configuration not stated) | -40.6 |
| CC[C@@]1(O)CCN(C(=O)c2ccc(SC)cc2)C[C@H]1O | -2.102 |
| CCOC(=O)CSc1ccc(-c2nc(CC)no2)cn1 | -9.081 |
| Cc1csc2cc(C(=O)NC3CC3)cnc12 | 125.4 |
| Cc1c(C(=O)NC(C)CC(=O)c2cccs2)cnn1C (configuration not stated) | 85.26 |
| Cc1nnc([C@@H]2CC[C@@H]3[C@@H](CCN3C3CCOCC3)O2)o1 | -2.772 |
| O=C1CCC2(CCN(c3ncc(F)cn3)CC2)N1CCN1CCCC1 | 20.59 |
| CN(CCCc1nccn1C)C(=O)C1COc2ccccc2C1 (configuration not stated) | -14.96 |
| CCc1nc2ccccc2c(=O)n1CC1(O)CCNCC1.Cl | 113.9 |
| CC(C)N1CCC(Cc2cncc(-c3cc(F)ccc3C(=O)O)n2)C1 (configuration not stated) | 135 |
| CCCS(=O)(=O)N1C[C@@H](c2ccccc2)[C@@]2(CCNC2=O)C1 | 108.5 |

| Structure (SMILES) | Percent Effect [%] |
| --- | --- |
| CN1CCN(Cc2cnn(-c3ccccc3Cl)c2)[C@H]2CS(=O)(=O)C[C@H]21 | 2.085 |
| COc1ccc(F)cc1NC(=O)NCC1(CN2CCOCC2)CC1 | 21.38 |
| CC(C)(C)SCC(=O)Nc1cc(-n2nnnc2C2CC2)ccc1F | -2.902 |
| CC(C)c1nccn1CC(=O)Nc1ccnn1C(C)C(C)C (configuration not stated) | 205.7 |
| O=C(c1cc(C2CC2)[nH]n1)N1CCCN(c2nccs2)CC1 | -25.45 |
| Cn1ncc2c1C(COCC1CC1)N(C(=O)c1ccncn1)CC2.O=C(O)C(F)(F)F (configuration not stated) | 6.391 |
| O=C(C1CC=CC1)N1CCc2c(COCc3ccncc3)cncc2C1.O=C(O)C(F)(F)F.O=C(O)C(F)(F)F | -4.118 |
| COCC(=O)N1CCC(c2cc(C(F)(F)F)n3ccnc3n2)CC1 | -3.76 |
| Fc1cc(CN2CCOC3(CCOCC3)C2)ccc1Cl | 8.168 |
| COc1c(C2CCCN2CC(=O)NCc2ccccn2)c(C)nn1C (configuration not stated) | 101.4 |
| Fc1ccc(N2CCOC3(COCCN(c4ncccn4)C3)C2)cc1.O=C(O)C(F)(F)F (configuration not stated) | 20.84 |
| CCn1ccnc1CN1CCC(N(C)Cc2ncc(C)o2)C1 (configuration not stated) | -2.074 |
| Cc1ccccc1C(CNC(=O)CSc1nnc(N)s1)N(C)C (configuration not stated) | -0.498 |
| O=c1ccc(-n2ccnc2)nn1CCNS(=O)(=O)c1ccc(Br)cc1 | -0.5803 |
| COCC[C@]1(O)CCN(S(=O)(=O)c2ccc(C)cc2OC)C[C@H]1C | -114.9 |
| CC(C)(NS(C)(=O)=O)C(=O)NCCc1csc2ccccc12 | 9.786 |
| CC(C)c1nsc(N2CCn3c(nnc3C(F)(F)F)C2)n1 | -8.607 |
| CCc1noc(CN(C)C(=O)c2ccccc2-c2ncn[nH]2)n1 | -19 |
